This note sets out measurements from PubChem BioAssay (EPA / NIEHS).

“And” between values parts separate entries of the source, which are not always exact repeats. Identical values can stand only once. More than one record can exist for a structure, and the calls need not agree. The source made the active and inactive calls. The calls were made as follows: active = hit-call score of the fitted dose curve at least 0.9, where 1 is the maximum; inactive = score below 0.9.

Read-out in the assay: Actin alpha 1 (ACTA1), ACTA1 (gene 58)
Kind of assay: BSK_MyoF_ACTA1: BioMAP Diversity Plus: MyoF Assay for Actin alpha 1 (ACTA1) Biomarker Activity (AID 2284244). The note with it: primary human lung fibroblasts. As for the experimental part: BSK_MyoF is a cell-based, multiplexed-readout assay that uses lung fibroblasts, […], with measurements taken at 24 hours after chemical dosing in a microplate: 96-well plate.BSK_MyoF_ACTA1 is an assay component measured in the BSK_MyoF assay. It measures a-SMA antibody related to regulation of gene expression using ELISA technology.Data from the assay component BSK_MyoF_ACTA1 was analyzed at the endpoint, BSK_MyoF_ACTA1, in the positive analysis fitting direction relative to DMSO as the negative control and baseline of activity. Using a type of binding reporter, gain or loss-of-signal activity can be used to understand protein changes. To generalize the intended target to other relatable targets, this assay endpoint is annotated to the 'cell adhesion molecules' intended target family, where the subfamily is 'actin'.
The levels of cell surface (or secreted, indicated by the prefix "s") biomarker endpoints were measured by ELISA. Overt cytotoxicity to cells in confluent adherent cultures (all systems other than the BT system) was assessed by measuring total protein levels using sulforhodamine B (SRB) staining in parallel cultures at the time of biomarker measurements, indicated as SRB endpoints. For proliferation assays for adherent cell types, individual cell types are cultured at sub-confluence and relative cell numbers quantified by SRB staining at time points optimized for each system (48 h: 3C and CASM3C systems; 72 h: BT and HDF3CGF systems; 96 h: SAg system). SRB was performed by staining cells with 0.1% SRB after fixation with 10% TCA and reading wells at 560 nm.Viability and proliferation of PBMC (T cells) was quantified by Alamar Blue reduction for the SAg and BT systems. For PBMC viability (referred to as PBMC Cytotoxicity within the assay endpoint names), cells were plated (75,000/well in a 96-well plate) and then chemical samples added for 1 h before addition of activators, SEB and TSST-1 (20 ng/mL final concentration each). Cells were incubated for 90 h. Then, Alamar Blue (20 uL/well) (Invitrogen, Cat DAL1100) was added for 6 h, and the plates were read with a fluorescence microplate reader at 546/580 nm (excitation/emission). For PBMC proliferation, cells were plated and activated as above but incubated for only 16 h prior to addition of Alamar Blue. Plates were read after 6 h.
A word on the AC50: it is the concentration at which the activity in the assay is half-maximal. With `C=CC(=O)OCC(F)(F)C(F)(F)C(F)(F)C(F)(F)COC(=O)C=C`, the concentration at half-maximal activity (AC50) was 8.86 µM (active) and 9.38 µM (active).

Take `CCc1ccc(C(c2ccc(CC)cc2)C(Cl)Cl)cc1`: the AC50 was 7.07 µM (active).

As for `O=C(O)C(F)(F)C(F)(F)C(F)(F)C(F)(F)C(F)(F)C(F)(F)C(F)(F)C(F)(F)C(F)(F)C(F)F`, the AC50 was 38.1 µM (active) and 36.2 µM (active).

For the compound `OCCCC(F)(F)C(F)(F)C(F)(F)F`, the outcome was inactive.

On to `C=CC(F)(F)C(F)(F)C(F)(F)C(F)(F)C(F)(F)C(F)(F)C(F)(F)C(F)(F)C=C`, for which the result was inactive.

With `CCCCOCCOCCOC(=O)CCCCC(=O)OCCOCCOCCCC`, the outcome was inactive.

For `C=CC(F)(F)C(F)(F)C(F)(F)C(F)(F)C(F)(F)C(F)(F)C(F)(F)C(F)(F)F`, the outcome was inactive.

As to `C=CC(=O)OCC(F)(F)C(F)(F)C(F)(F)C(F)(F)C(F)(F)C(F)(F)C(F)(F)F`, the result was inactive.

`FC(F)(F)C(F)(F)C(F)(F)C(F)(F)C(F)(F)C(F)(F)CC1CO1` (stereo not given): the result was inactive.

In the case of `O=C(O)C(F)(F)C(F)(F)C(F)F`, the result was inactive.

On to `FC(F)(F)C(F)(F)CNCC(F)(F)C(F)(F)F`, for which the outcome was inactive.

On to `O[Si](c1ccccc1)(c1ccccc1)c1ccccc1`, for which the AC50 is 20 µM (active).

With `O=C(O)C(F)(F)C(F)(F)C(F)(F)C(F)(F)C(F)(F)C(F)(F)C(F)(F)C(F)(F)C(F)(F)C(F)(F)C(F)(F)C(F)(F)C(F)(F)F`, the outcome was inactive.

Regarding `O=C(O)C(F)(F)C(F)(F)C(F)(F)C(F)(F)C(F)(F)C(F)(F)C(F)(F)C(F)(F)C(F)(F)C(F)(F)C(F)(F)C(F)(F)F`, the half-maximal activity concentration (AC50) was 0.786 µM (active) and the result was inactive.

On to `CCCCCCCOC(=O)c1ccccc1C(=O)OCCCCCCC`, for which the outcome was inactive.

Regarding `CCCCCCC(C)OC(=O)CCCCC(=O)OC(C)CCCCCC` (stereo not given), the outcome was inactive.

For `O=C(O)C(F)(F)C(F)(F)OC(F)(F)F`, the result was inactive.

`O=S(=O)(OCC(F)F)C(F)(F)F`: the outcome was inactive.

Take `OCC(F)(F)C(F)(F)C(F)(F)C(F)(F)C(F)(F)C(F)(F)F`: the outcome was inactive.

As for `C=C(C)C(=O)OCC(F)(F)C(F)(F)C(F)(F)C(F)(F)C(F)(F)C(F)(F)C(F)(F)F`, the outcome was inactive.

Regarding `FC(F)(Br)C(F)(F)C(F)(F)C(F)(F)C(F)(F)C(F)(F)Br`, the outcome was inactive.

As to `OCC(F)(F)C(F)(F)C(F)(F)C(F)(F)C(F)(F)C(F)F`, the outcome was inactive.

As for `C=C(C)C(=O)OCCC(F)(F)C(F)(F)C(F)(F)C(F)(F)C(F)(C(F)(F)F)C(F)(F)F`, the result was inactive.

As to `CCN(CC)c1ccc2c(C)cc(=O)oc2c1`, the result was inactive.

Regarding `C#C[C@]1(O)CC[C@H]2[C@@H]3CCc4cc(OC)ccc4[C@H]3CC[C@@]21C`, the result was inactive.

On to `FC(F)(F)C(F)(F)C(F)(F)C(F)(F)C(F)(F)CCI`, for which the result was inactive.

`O=C(O)C(F)(OC(F)(F)C(F)(OC(F)(F)C(F)(F)C(F)(F)F)C(F)(F)F)C(F)(F)F` (stereo not given): the result was inactive.

Regarding `CCCCCCCCCCCCCCCC[N+](C)(C)Cc1ccccc1`, the AC50 was 1.36 µM (active).

With `C=CC/C=C/C/C=C/C/C=C/C`, the result was inactive.

Take `N=C(N)C(F)(F)C(F)(F)C(F)(F)C(F)(F)C(F)(F)C(F)(F)C(F)(F)F`: the outcome was inactive.

On to `FC(F)(I)C(F)(F)C(F)(F)C(F)(F)I`, for which the AC50 is 48.6 µM (active) and 49 µM (active) and 34.3 µM (active).

As for `CC(=O)Nc1ccc(N=Nc2cc(C)ccc2O)cc1`, the result was inactive.

With `CS(C)(=O)=O`, the outcome was inactive.

As to `CC(CCl)OP(=O)(OC(C)CCl)OC(C)CCl` (stereo not given), the outcome was inactive.

Turning to `FC1CC(F)(F)C(F)(F)C1(F)F` (stereo not given), the result was inactive.

Take `Nc1ccc([N+](=O)[O-])cc1O`: the result was inactive.

Take `O=C(O)C(F)(F)C(F)(F)F`: the outcome was inactive.

`O=C(O)C=C(C(F)(F)F)C(F)(F)F`: the outcome was inactive.

In the case of `Oc1ccc(Nc2ccccc2)cc1`, the result was inactive.
